# HT1080NT lethal = qHTS for induction of synthetic lethality in tumor cells producing 2HG: qHTS for the HT-1080-NT fibrosarcoma cell line; Potency, µM (highest dose often 46.1 µM), hits mostly cytotoxic; HT-1080-NT fibrosarcoma viability, CellTiter-Glo ATP luminescence, 48 h; hit rate 1.6% among 360,000; AID 686970, 2013;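 also: NT is the 2HG producing partner of a matched IDH1 knockdown line; nearly all actives have a fitted effect of over 55% in size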
#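 HT-1080-NT fibrosarcoma cells (2HG-overproducing), 750 cells/well in RPMI with 5% FBS, dosed after 2 h and incubated 48 h at 37C. CellTiter-Glo luminescence normalized to DMSO and no-cell wells; concentration-response curves fitted and classed.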
# SW480 rereplic = A quantitative high throughput screen for small molecules that induce DNA re-replication in SW480 colon adenocarcinoma cells; AID 624297, 2012; SW480 DNA re-replication, Hoechst DNA content imaging, 48 h; hit rate 1.8% among 340,000; Potency, µM (titrated, usually from 46.1 µM), hits mostly activators; also: nearly all actives have a fitted effect of over 55% in size
#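 First, 250 cells per well were seeded. Next, compound or vehicle (23 nL) was pinned in, plates sat 48 hr at 37 C. Finally Hoechst was added for 40 min before fluorescence scanning.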
# HT1080 IDH1KD tx = qHTS for induction of synthetic lethality in tumor cells producing 2HG: qHTS for the HT-1080-IDH1KD cell line; AID 686971, 2013; Potency, µM (top dose mostly 46.1 µM), hits mostly cytotoxic; hit rate 2% among 360,000; HT-1080 IDH1 knockdown viability, ATP luminescence, 48 h
#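 Luminescent ATP read-out (CellTiter-Glo, 10 min at room temperature) after 48 h compound exposure at 37 °C gave viability of IDH1-knockdown HT-1080 cells. Activity was normalised to DMSO and cell-free wells, then fitted as concentration-response curves.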
# KB-3-1 cytotox = qHTS assay for MDR1-selective chemotherapeutics: Primary screen using the parental adenocarcinoma cell KB-3-1; KB-3-1 viability, CellTiter-Glo ATP luminescence, 72 h; Potency, µM (titrated, usually from 46.1 µM), actives largely listed as cytotoxic; hit rate 1.4% among 400,000; AID 1347075, 2019; also: nearly all actives have a fitted effect of over 60% in size
#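 Multi-concentration cytotoxicity screen in KB-3-1 cells grown in DMEM lacking phenol red with 10% FBS. After 72 h at 37 °C with compound, ATP-dependent luminescence was recorded.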
# MCF10A rerep = A quantitative high throughput screen for small molecules that induce DNA re-replication in MCF 10a normal breast cells; MCF 10A DNA re-replication, Hoechst nuclear intensity, 48 h; Potency, µM (titrated, usually from 46.1 µM), actives largely listed as activators; hit rate 2.9% among 350,000; also: nearly all actives have a fitted effect of over 50% in size
# KB-V1 cytotox = qHTS assay for MDR1-selective chemotherapeutics: Primary screen using the drug-selected MDR subline cells KB-V1; KB-V1 MDR cells viability, CellTiter-Glo, 72 h; Potency, µM (doses to about 46.1 µM), most hits filed as cytotoxic; hit rate 3.4% among 400,000; also: nearly all actives have a fitted effect of over 60% in size
#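 Cytotoxicity via CellTiter-Glo luminescence after 72 h compound exposure at 37 degrees C. Cells: drug-selected KB-V1 line, DMEM phenol-red free plus 10% FBS. Compounds tested at multiple concentrations; normalized data fitted to concentration-effect curves.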
# Numbers stand for hits; n = inactive; u = inconclusive; x = not tested or not shown; [ ] = dose if it differs, or a comment. In the library only some 8% were active in any assay of this set; here they are far more common. Calls follow the shape of the dose curve; as a rule, active = well fitted curve in the direction sought with a large enough effect; inconclusive = small, poorly fitted or top-dose-only effect, or another doubt; inactive = no such curve, though single readings can be large; an effect the other way counts as inactive or inconclusive.
SMILES,HT1080NT lethal,SW480 rereplic,HT1080 IDH1KD tx,KB-3-1 cytotox,MCF10A rerep,KB-V1 cytotox
N#Cc1cn(Cc2cccc(Cl)c2)c2ccccc12,n,n,n,n,u,n
CCOc1ccc(-c2nn(CC(=O)NC3CCCC3)c3c2cnc2ccc(C)cc23)cc1,x,x,x,n,x,n
O=C(CC(Nc1ccccc1)C(=O)O)c1ccccc1 (stereo not given),n,n,n,n,n,n
CCOc1ccc(NC(=O)C2CCN(c3nnnn3-c3ccccc3)CC2)cc1,n,n,n,n,n,8.2µM
CCCCN(CCCC)S(=O)(=O)c1ccc(C(=O)Nc2sc3c(c2C(N)=O)CCN(CC)C3)cc1,x,x,x,n,x,n
COc1ccc(-c2csc3ncnc(Nc4cccc(OC)c4)c23)cc1,x,x,x,n,x,n
COc1ccc(N(C(C)C(=O)N2CCCC2)S(C)(=O)=O)cc1 (stereo not given),n,n,n,n,n,n
Cc1c(OCC(=O)N(C)c2ccccc2)ccc2c3c(c(=O)oc12)CCC3,n,n,n,n,n,9.2µM
Cc1ccc(-c2onc3ccc(Cl)cc23)cc1,n,u,n,n,n,n
C=CCn1c(=N)c(S(=O)(=O)c2ccc(C)c(C)c2)cc2c(=O)n3ccccc3nc21,n,u,n,n,23µM,n
Cc1[nH]n(-c2ccc([N+](=O)[O-])cc2)c(=O)c1C=NCCc1c(C)[nH]c2ccccc12,n,x,n,n,n,16.4µM
CC(C)C(=O)Nc1cccc(-c2nc3ncccc3o2)c1,n,u,n,u,n,n
Cc1ccc(NC(=O)CN2CCSc3ccc(S(=O)(=O)N4CCCC4)cc32)cc1C,x,x,x,u,x,10.3µM
Cc1ccc(-n2c(Cc3cccs3)nnc2SCC(=O)Nc2ccc(F)c(F)c2)cc1,n[9.24 µM],n,11µM,n,u,n
CCN(CC)C(=O)Oc1ccc2c(=O)c(-c3ccc(OC)cc3)coc2c1,n,u,n,u,13µM,11.6µM
O=C(Nc1ccc(Cl)cc1)Nc1cc([N+](=O)[O-])ccc1F,n,n,n,n,n,n
CC(C)Cc1nn2c(=O)cc(COC(=O)c3ccc4c(c3)OCO4)nc2s1,x,x,x,n,x,n
CC(=O)c1c(C)[nH]c(C(=O)Nc2cccc(S(=O)(=O)N(C)c3ccccc3)c2)c1C,u,23µM,u,u,23µM,u
COc1ccc(C(C)(O)c2nc(-c3ccc(N(C)C)cc3)cs2)cc1 (stereo not given),n,x,u,n,x,n
CCOC(=O)N1CCN(C(=O)c2cc(-c3ccncc3)nc3ccccc23)CC1,u,18.4µM,u,u,u,u
Cc1ccc(NS(=O)(=O)c2cc(-c3n[nH]c(=O)c4ccccc34)ccc2C)cc1,18µM,23µM,15µM,12µM,u,21µM
CC1CCCCN1C(=O)c1cc(-c2ccc3c(c2)OCO3)on1 (stereo not given),n,n,n,n,n,n
CCN(Cc1ccccc1)C(=O)COC(=O)c1c(C)nsc1NC,n,n,n,n,n,n
COc1ccc(NC(=O)CN2C(=O)C(=O)N(C3CCCC3)C2=O)c(OC)c1,n,n,n,n,n,n
CCCN(CC(=O)Nc1ccc(F)c(F)c1F)CC(=O)Nc1c(Cl)cccc1Cl,n,u,n,n,u,18.4µM
SMILES,HT1080NT lethal,SW480 rereplic,HT1080 IDH1KD tx,KB-3-1 cytotox,MCF10A rerep,KB-V1 cytotox
NC(=S)N/N=C/c1ccc2ccccc2c1,n,n,n,n,n,u
O=C1C=C(c2c(O)ccc3ccccc23)c2ccccc2C1=O,7.3µM,18µM,u,u,n,n
COC(=O)c1cc(C)nc2c1C(=O)C(=O)C=C2N1CCOCC1,6.5µM,u,5.2µM,u,u,u
CCc1cc(C(=O)Cc2cnn(-c3ccccc3)c2)c(O)cc1O,n,n,n,n,u,23.1µM
CCCCc1ccc(NC(=O)Nc2cc(C)nn2C)cc1,u,n,u,6.51µM,u,n
COc1ccccc1NS(=O)(=O)c1ccc(C(=O)Nc2ncccc2O)cc1,n,n,n,u,u,n
CS(=O)(=O)Nc1cccc(NC(=O)C2Cc3c(-c4ccccc4)ccnc3O2)c1 (stereo not given),2.3µM,x,u,16µM,x,n
COc1ccc(OC)c(/C=C/c2nc3ccccc3nc2C)c1,x,x,x,n,x,u
COc1ccc(S(=O)(=O)Nc2cc3c4c(oc3c3ccccc23)CC(C)(C)CC4=O)cc1,u,n,u,u,n[0.0737 µM],u
COc1ccccc1N1CCN(C(=O)CCn2nc(C)c(S(=O)(=O)N3CCCC3)c2C)CC1,x,x,x,n,x,n
COc1ccc(S(=O)(=O)N2CCCCCC2)cc1C(=O)N(CC(C)C)C1CCS(=O)(=O)C1 (stereo not given),n,n,n,n,n,n
CC(C)Nc1nnc(SCC(=O)Nc2ccc3c(c2)C(=O)c2ccccc2C3=O)s1,n,n,u,u,u,10µM
CC(C)CCNC(=O)C1CCN(C(=O)N2CCOc3ccc(Cl)cc32)CC1,x,x,x,n,x,n
O=C(CN(CCc1c[nH]c2ccccc12)S(=O)(=O)c1ccccc1)N1CCCCCC1,x,x,x,n,x,n
CC[C@@H]1CCC[C@@H](O)[C@@H](C)C(=O)O[C@H](C)[C@@H](C)C/C=C(C)/C(OC)=C\C(=O)N(C)C([C@@H](C)CC)C(=O)N(C)[C@@H](C(C)C)C(=O)N(C)[C@@H](COC)C(=O)N2CCC[C@H]2C(=O)N(C)[C@@H](C(C)C)C(=O)N2CCC[C@H]2C(=O)O1 (stereo not given in full),u,x,u,u,x,1.8µM
Cc1cccc(Nc2ncnc(N)c2[N+](=O)[O-])n1,n,n,n,n,n,n
S=c1nc[nH]c2nc[nH]c12,2.3µM,n,1.8µM,0.82µM,u,1.2µM
C=C1CC[C@H](O)C/C1=C/C=C1\CCC[C@]2(C)[C@@H]([C@H](C)CCCC(C)(C)O)CC[C@@H]12,x,n,x,x,11µM,x
c1ccc(-n2cnc3cc(NCc4ccncc4)ccc32)cc1,n,u,n,n,u,n
CCOC(=O)CNS(=O)(=O)c1cc(-c2n[nH]c(=O)c3ccccc23)ccc1C,n,n,n,n,n,n
CN(Cc1ccccc1F)Cc1cc(=O)oc2cc(O)c(Cl)cc12,n,u,n,u,5.8µM,n
O=[N+]([O-])c1ccc(Sc2ccncn2)c([N+](=O)[O-])c1,18.4µM,x,14.6µM,11.6µM,x,u

# Compound activity deposited in PubChem by National Center for Advancing Translational Sciences (NCATS).
